Results filed as inconclusive are left out. Calls of active or inactive are those of the source.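 Rule for the calls, unless noted: active = percent response above 42, roughly 3 SD of non-fluorescent test compounds; inactive = the rest.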
Experiments:
[1] = rapamycin-like changes in RPL19A-GFP expression – cell-based, S. cerevisiae, multiplex flow cytometry, primary screen (AID 1862; in the data active = percent of DMSO control GFP below about 86%;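 note: lower values mimic rapamycin by blocking the RPL19A rise seen in DMSO cells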); conditions: S. cerevisiae RPL19A-GFP strain, flow cytometry fluorescence, 3 h; at 10 µM; stronger effect = lower value
[2] = TOR pathway GLN3 branch reporter MEP2-GFP changes – S. cerevisiae, multiplex flow cytometry, primary screen (AID 1867;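 active = GFP response, as percent of the DMSO control, above the screen-wide mean plus 3 SD, about 139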;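 note: median GFP channel fluorescence of barcode-gated MEP2-GFP cells measured by flow cytometry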); conditions: S. cerevisiae MEP2-GFP strain, 3 h, at 10 µM, stronger effect = higher value, 100% means same as DMSO wells
[3] = TOR pathway RTG branch CIT2 reporter changes – S. cerevisiae, GFP fusion, multiplex flow cytometry, primary screen (AID 1870;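 active = percent response above a set limit, the screen-wide mean plus 3 SD, cut at about 130% in these data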;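 note: barcoded CIT2-GFP strain pooled with four other GFP strains with rapamycin as positive control; median GFP fluorescence per well over plate mean of DMSO wells so 100% = DMSO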); conditions: S. cerevisiae CIT2-GFP expression, 3 h, at 10 µM, stronger effect = higher value
[4] = TOR pathway LAP4-GFP level changes – S. cerevisiae, multiplex flow cytometry, primary screen (AID 1873;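 active = GFP signal, as percent of the solvent control, above the screen mean plus 3 SD, about 149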); conditions: S. cerevisiae LAP4-GFP expression, 3 h, at 10 µM, stronger effect = higher value
[5] = yeast AGP1-GFP level changes, GLN3 branch – cell-based, multiplex flow cytometry, S. cerevisiae, primary screen (AID 1887;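 active = GFP signal above the screen-wide mean plus 3 SD, that is over about 124.5% of the solvent control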;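 note: AGP1-GFP fusion strain of S. cerevisiae within a five-strain barcoded multiplex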); conditions: 3 h, at 10 µM, stronger effect = higher value
[6] = reduced mouse 2C T cell binding to pMHC/ICAM-1 vesicles – MLPCN validation set, flow cytometry, LFA-1/ICAM-1 modulator project, pilot screen (AID 2523;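 active = response below a set limit, under 55% cells CD8-positive and vesicle-bound, and CD8 cells' 90th-percentile brightness under 279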;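 for vesicle binding response: mean PE anti-B7-1 fluorescence of CD8+ cells relative to row control; 100% = QL9-loaded vesicles with DMSO vehicle in the same plate row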); conditions: 2C mouse CD8+ T cells, at 7 µM, stronger effect = lower value; double positive events: measured here: CD8+/vesicle+ event percentage
[7] = target: Integrin beta-1 (Homo sapiens) + Integrin alpha-4 (Homo sapiens) (UniProt P13612+P05556); assay: alpha4beta1 integrin LIBS antibody binding reduction – U937 cells, HUTS-21 mAb, flow cytometry, validation set, VLA-4 allosteric modulator project, pilot screen (AID 2674;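 active = inhibition above 50%, about 3 SD of the validation set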;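 note: antibody binding induced by the VLA-4 ligand LDV present at three times its Kd; 0% = LDV ligand with antibody and no compound and 100% = antibody without LDV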); conditions: HUTS-21 LIBS mAb binding, at 6.7 µM, stronger effect = higher value, binding induced by LDV ligand
[8] = calorie-restriction mimetic ROS inhibitors, yeast – validation compound set, pilot screen (AID 2706;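 active = superoxide response below 65% of plate, a cut near 3 SD across the whole screen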;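 note: yeast exposed to compound for one week at 30 degrees C before staining; 100% = mean of all compound wells on the same plate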); conditions: S. cerevisiae aging, superoxide DHE fluorescence; at 10 µM; stronger effect = lower value
[9] = target: Beta-adrenergic receptor kinase 1 (Homo sapiens) (UniProt P25098); assay: GRK2 binders displacing RNA aptamer, biochemical, validation, human GRK2, bead flow cytometry (AID 488806;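 active = aptamer binding inhibition above 30%, about 3 SD of noise from non-fluorescent compounds; inactive = inhibition at or below 30%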); conditions: bead-bound GRK2, FAM-aptamer displacement, at 10 µM, stronger effect = higher value
[10] = target: Beta-2 adrenergic receptor (Homo sapiens) (UniProt P07550); assay: agonist-induced loss of surface beta2AR – cell-based, FAP fluorogen, flow cytometry, validation set, pilot screen (AID 504459); conditions: Am2.2-beta2AR cells, at 10 µM, stronger effect = higher value;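 note: agonist-driven loss of surface beta2AR via internalization measured by FAP dye flow cytometry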
[11] = target: AP-2 complex subunit beta (Homo sapiens) (UniProt P63010); assay: beta-arrestin/AP2 interaction blockers – biochemical, validation set, GST-AP2 beads, flow cytometry, pilot screen (AID 504541;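 active = inhibition above 54%, about 3 SD of non-fluorescent compounds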;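 note: AP2 carries R879A mutation and is captured from E. coli lysate; bead-bound FITC arrestin peptide fluorescence measuring arrestin peptide binding to AP2; 0% = DMSO wells and 100% = excess unlabeled arrestin peptide control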); conditions: FITC arrestin peptide, at 10 µM, stronger effect = higher value, AP2 beta2 appendage fragment, R879A mutant
[12] = cytosolic pH regulators acting via V-ATPase – S. cerevisiae, pHLuorin, HTS validation (AID 504600; in the data active = response above about 15%;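 note: plate controls were DMSO for no effect and reference compound for full effect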); conditions: V-ATPase proton transport, at 10 µM, stronger effect = higher value
[13] = test system: anti-desmoglein-3 scFv antibody binding to human DSG3; assay: blockers of pathogenic pemphigus antibody–desmoglein-3 binding – biochemical, validation compound set, bead-based, flow cytometry, pilot screen (AID 588368;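 active = binding below the plate cutoff, the plate median minus 3 SD, with a reading above zero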;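 note: signal is the median channel fluorescence of bead-bound GFP antibody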); conditions: Protein G beads, DSG3-Fc, scFv-GFP binding, at 10 µM, stronger effect = lower value
[14] = Nile Red efflux blockade in pump-expressing yeast – validation compound set, multiplex, phenotypic, pilot screen (AID 588506;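 active = efflux inhibition above 0.42, the validation set average plus 4 SD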;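 note: Nile Red retained in cells so higher fluorescence means more efflux inhibition; 0 = negative control wells and 1 = enniatin B 25 µM full block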); conditions: S. cerevisiae pump-expressing triplex, Nile Red efflux flow cytometry; at 10 µM; stronger effect = higher value; the pumps come from Candida albicans
[15] = target: ATP-binding cassette sub-family B member 6 (Homo sapiens) (UniProt Q9NP58); assay: blockers of ABCB6-driven porphyrin uptake – K562-ABCB6 cells, flow cytometry, validation set, pilot screen (AID 588550;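 active = inhibition above the screen-wide mean plus 3 SD, about 51%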;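 note: 0% = DMSO wells and 100% = benzethonium chloride 70 µM positive control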); conditions: K562-ABCB6 porphyrin accumulation, 1 h, at 10 µM, stronger effect = higher value
[16] = AML differentiation inducers, ER-HoxA9 marrow cells – cell-based, GFP/MAC1 double positive, flow cytometry, validation set, primary screen (AID 588685;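 active = differentiation response of at least 50%, scaled between solvent and reference control, from cells with both markers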;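 note: compound exposure lasts four days before antibody staining and flow analysis; 0% = DMSO wells and 100% = 5 µM fulvestrant positive control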); conditions: stronger effect = higher value, normalized: vehicle 0, fulvestrant 100

Chain of Beta-2 adrenergic receptor (Homo sapiens) (P07550 whole entry, looked up): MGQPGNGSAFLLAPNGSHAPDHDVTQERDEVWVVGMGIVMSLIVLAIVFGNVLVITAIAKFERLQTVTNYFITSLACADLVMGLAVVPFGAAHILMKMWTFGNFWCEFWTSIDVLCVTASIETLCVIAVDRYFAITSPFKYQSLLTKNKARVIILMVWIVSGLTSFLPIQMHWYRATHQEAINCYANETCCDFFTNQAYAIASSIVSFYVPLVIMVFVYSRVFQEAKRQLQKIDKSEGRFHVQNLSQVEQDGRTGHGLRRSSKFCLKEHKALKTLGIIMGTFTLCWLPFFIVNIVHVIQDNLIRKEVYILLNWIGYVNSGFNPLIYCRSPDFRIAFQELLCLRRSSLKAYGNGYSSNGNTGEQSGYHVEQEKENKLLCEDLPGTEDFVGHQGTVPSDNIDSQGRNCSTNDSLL
Chain of AP-2 complex subunit beta (Homo sapiens) (P63010 whole entry, looked up, the tested form may be a part, one chain of several): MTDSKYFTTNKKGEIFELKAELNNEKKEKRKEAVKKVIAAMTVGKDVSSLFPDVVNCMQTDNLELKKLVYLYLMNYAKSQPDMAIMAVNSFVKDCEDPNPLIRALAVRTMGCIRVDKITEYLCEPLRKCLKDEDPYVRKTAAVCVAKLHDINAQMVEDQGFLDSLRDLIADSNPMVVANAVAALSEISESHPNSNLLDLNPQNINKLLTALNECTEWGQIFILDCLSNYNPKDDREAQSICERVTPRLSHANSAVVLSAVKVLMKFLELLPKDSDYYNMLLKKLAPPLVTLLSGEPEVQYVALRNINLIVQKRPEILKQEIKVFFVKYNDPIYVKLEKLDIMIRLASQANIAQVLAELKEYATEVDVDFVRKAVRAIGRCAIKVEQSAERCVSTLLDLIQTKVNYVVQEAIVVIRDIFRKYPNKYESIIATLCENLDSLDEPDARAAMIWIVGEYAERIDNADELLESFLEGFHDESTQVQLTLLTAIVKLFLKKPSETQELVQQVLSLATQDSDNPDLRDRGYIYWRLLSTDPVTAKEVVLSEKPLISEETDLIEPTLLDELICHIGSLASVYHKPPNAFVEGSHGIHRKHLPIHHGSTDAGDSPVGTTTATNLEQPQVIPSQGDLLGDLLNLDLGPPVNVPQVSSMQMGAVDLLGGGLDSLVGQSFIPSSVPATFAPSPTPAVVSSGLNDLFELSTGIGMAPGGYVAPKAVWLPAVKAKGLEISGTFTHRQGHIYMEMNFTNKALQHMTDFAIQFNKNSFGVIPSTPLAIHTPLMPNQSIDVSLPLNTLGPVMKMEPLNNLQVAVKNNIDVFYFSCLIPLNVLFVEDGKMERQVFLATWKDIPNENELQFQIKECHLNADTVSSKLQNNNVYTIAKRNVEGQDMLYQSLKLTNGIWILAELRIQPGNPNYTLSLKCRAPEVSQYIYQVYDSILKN
Chain of Integrin beta-1 (Homo sapiens) + Integrin alpha-4 (Homo sapiens) (P05556 whole entry, looked up): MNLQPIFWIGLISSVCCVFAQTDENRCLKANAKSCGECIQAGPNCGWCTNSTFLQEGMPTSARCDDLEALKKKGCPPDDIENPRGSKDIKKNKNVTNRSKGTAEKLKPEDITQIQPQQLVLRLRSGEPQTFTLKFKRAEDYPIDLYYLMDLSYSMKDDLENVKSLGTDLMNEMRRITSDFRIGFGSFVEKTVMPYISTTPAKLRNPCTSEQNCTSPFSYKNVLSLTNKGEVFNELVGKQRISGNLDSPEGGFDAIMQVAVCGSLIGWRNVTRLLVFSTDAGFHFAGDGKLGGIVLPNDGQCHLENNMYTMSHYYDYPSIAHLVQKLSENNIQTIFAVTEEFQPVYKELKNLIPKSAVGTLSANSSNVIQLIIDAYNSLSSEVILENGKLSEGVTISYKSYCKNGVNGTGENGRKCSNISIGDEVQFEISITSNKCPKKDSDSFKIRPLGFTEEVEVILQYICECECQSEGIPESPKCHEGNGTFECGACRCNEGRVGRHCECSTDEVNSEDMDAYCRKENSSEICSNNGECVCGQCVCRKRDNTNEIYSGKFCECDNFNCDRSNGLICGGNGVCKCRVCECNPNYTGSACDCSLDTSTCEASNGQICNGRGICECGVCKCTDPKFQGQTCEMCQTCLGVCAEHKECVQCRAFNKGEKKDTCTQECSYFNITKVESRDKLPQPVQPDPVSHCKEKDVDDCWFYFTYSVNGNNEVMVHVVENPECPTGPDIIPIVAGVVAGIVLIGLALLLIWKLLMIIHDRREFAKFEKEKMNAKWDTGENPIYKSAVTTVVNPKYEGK
Chain of Integrin beta-1 (Homo sapiens) + Integrin alpha-4 (Homo sapiens) (P13612 whole entry, looked up): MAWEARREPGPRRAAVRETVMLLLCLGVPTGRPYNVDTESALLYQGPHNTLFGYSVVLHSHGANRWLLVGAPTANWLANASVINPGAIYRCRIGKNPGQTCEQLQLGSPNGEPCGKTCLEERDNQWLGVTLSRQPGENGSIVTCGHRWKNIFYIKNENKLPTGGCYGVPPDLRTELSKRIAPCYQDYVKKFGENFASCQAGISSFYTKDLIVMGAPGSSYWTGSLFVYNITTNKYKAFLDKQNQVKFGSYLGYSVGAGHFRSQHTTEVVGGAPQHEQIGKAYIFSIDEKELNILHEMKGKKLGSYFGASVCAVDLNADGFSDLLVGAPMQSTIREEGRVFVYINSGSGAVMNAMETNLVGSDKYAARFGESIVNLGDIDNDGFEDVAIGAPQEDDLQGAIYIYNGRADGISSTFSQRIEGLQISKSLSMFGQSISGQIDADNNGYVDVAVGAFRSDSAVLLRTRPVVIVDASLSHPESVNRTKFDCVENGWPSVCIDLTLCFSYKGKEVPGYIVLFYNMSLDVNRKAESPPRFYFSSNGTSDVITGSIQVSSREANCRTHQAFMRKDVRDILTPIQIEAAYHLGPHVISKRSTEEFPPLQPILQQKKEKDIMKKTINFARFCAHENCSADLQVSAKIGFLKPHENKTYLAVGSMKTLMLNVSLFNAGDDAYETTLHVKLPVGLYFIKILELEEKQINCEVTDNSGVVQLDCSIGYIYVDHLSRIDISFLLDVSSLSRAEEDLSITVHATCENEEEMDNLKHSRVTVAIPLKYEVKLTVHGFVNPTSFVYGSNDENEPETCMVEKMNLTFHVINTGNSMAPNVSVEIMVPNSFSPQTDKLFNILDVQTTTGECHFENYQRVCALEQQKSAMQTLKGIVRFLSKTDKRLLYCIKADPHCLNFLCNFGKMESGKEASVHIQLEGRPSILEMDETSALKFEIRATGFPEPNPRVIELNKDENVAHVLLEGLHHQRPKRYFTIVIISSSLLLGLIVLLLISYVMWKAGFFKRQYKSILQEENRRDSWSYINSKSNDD
Chain of Beta-adrenergic receptor kinase 1 (Homo sapiens) (P25098 whole entry, looked up): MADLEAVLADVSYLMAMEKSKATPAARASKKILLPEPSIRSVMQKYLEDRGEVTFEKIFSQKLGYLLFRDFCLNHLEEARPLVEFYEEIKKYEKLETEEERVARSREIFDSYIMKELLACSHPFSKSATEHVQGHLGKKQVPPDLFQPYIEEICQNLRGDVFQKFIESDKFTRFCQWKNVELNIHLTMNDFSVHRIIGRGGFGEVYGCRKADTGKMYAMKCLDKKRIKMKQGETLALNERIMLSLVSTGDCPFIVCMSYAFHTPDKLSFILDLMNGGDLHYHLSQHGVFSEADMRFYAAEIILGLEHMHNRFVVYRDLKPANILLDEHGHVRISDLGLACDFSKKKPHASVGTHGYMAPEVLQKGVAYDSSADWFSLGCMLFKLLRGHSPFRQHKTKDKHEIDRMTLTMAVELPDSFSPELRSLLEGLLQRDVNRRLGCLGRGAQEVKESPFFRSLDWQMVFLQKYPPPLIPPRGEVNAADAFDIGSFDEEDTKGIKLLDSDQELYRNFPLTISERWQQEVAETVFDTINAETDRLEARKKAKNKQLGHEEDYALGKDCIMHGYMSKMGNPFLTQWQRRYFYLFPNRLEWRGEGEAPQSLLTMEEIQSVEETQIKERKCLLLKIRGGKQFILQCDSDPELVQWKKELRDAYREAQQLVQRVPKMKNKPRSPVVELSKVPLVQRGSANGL
Chain of ATP-binding cassette sub-family B member 6 (Homo sapiens) (Q9NP58 whole entry, looked up): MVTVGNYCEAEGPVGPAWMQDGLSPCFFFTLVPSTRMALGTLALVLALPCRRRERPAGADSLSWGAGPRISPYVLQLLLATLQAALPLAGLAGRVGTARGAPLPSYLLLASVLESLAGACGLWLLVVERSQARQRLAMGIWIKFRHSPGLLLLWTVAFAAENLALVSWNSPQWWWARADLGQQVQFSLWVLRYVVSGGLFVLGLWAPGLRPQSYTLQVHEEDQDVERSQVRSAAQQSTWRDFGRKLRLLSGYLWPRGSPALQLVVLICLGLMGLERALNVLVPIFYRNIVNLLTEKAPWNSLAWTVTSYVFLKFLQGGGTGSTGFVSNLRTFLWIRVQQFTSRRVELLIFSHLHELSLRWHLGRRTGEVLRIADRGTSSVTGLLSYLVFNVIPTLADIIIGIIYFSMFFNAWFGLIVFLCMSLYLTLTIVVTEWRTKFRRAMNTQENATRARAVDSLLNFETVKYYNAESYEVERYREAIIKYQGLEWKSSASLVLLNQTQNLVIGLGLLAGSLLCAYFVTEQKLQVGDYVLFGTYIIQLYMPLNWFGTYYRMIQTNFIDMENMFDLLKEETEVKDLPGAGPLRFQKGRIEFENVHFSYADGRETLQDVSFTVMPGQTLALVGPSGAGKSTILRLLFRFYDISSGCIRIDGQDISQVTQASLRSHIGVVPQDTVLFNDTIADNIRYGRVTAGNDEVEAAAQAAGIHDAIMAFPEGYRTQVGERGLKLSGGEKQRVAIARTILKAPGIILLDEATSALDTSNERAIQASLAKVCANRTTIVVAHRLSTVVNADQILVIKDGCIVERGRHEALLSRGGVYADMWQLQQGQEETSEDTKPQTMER

SMILES	percent of DMSO control GFP [1]	GFP response vs DMSO [2]	percent response of DMSO control [3]	GFP response vs DMSO [4]	GFP response, % of DMSO [5]	double positive events [6]	vesicle binding response [6]	inhibition [7]	superoxide response (% of plate) [8]	aptamer binding inhibition [9]	response [10]	inhibition [11]	response [12]	binding (% of control) [13]	efflux inhibition (fraction of control) [14]	inhibition [15]	differentiation response [16]
COc1cccc2c(=O)c3ccccc3oc12	93.9% (inactive)	117% (inactive)	111% (inactive)	74.3% (inactive)	88% (inactive)	61.1%	134% (inactive)	-9.06% (inactive)	109% (inactive)	2% (inactive)	-12.3% (inactive)	-2.99% (inactive)	0.55% (inactive)	96% (inactive)	0.27 (inactive)	15% (inactive)	-3.28% (inactive)
Cc1c2c(nc3c(C)cccc13)OC(C)C2 (stereo not drawn)	105% (inactive)	100% (inactive)	112% (inactive)	97.3% (inactive)	103% (inactive)	52%	31.8% (active)	-3.57% (inactive)	99.9% (inactive)	-2% (inactive)	-11.5% (inactive)	2.14% (inactive)	3.8% (inactive)	97.6% (inactive)	0.11 (inactive)	3% (inactive)	-9.53% (inactive)
Cn1c(SCC(=O)c2ccccc2)nnc1-c1ccncc1	99% (inactive)	103% (inactive)	99.6% (inactive)	112% (inactive)	107% (inactive)	61.9%	157% (inactive)	0.59% (inactive)	105% (inactive)	6% (inactive)	-27.9% (inactive)	4.51% (inactive)	-4.48% (inactive)	99.2% (inactive)	-0.04 (inactive)	2% (inactive)	0.92% (inactive)
Cc1c(OCC(F)(F)F)ccnc1CS(=O)c1nc2ccccc2[nH]1 (stereo not drawn)	95.1% (inactive)	101% (inactive)	97% (inactive)	119% (inactive)	118% (inactive)	58.8%	153% (inactive)	-64.1% (inactive)	111% (inactive)	1% (inactive)	24.6% (inactive)	-4.09% (inactive)	-4.18% (inactive)	106% (inactive)	0.04 (inactive)	-6% (inactive)	-4% (inactive)
COc1ccc(CC(=O)NCC2(c3ccc(OC)c(OC)c3)CCOCC2)cc1	103% (inactive)	96.3% (inactive)	104% (inactive)	82.8% (inactive)	89.7% (inactive)	54%	175% (inactive)	5.03% (inactive)	102% (inactive)	8% (inactive)	-10.1% (inactive)	-7.91% (inactive)	0.74% (inactive)	99.3% (inactive)	-0.35 (inactive)	-23% (inactive)	-12% (inactive)
CC(C)(C)OC(=O)COc1cc(OCC(=O)OC(C)(C)C)c2c(=O)cc(-c3ccccc3)oc2c1	105% (inactive)	107% (inactive)	102% (inactive)	105% (inactive)	100% (inactive)	60.3%	77.9% (inactive)	-29.2% (inactive)	94.8% (inactive)	1% (inactive)	-17% (inactive)	-7.67% (inactive)	2.77% (inactive)	105% (inactive)	-0.07 (inactive)	35% (inactive)	-4.57% (inactive)
COc1ccc2c(c1)C=CC1(O2)N(CCO)c2ccccc2C1(C)C (stereo not drawn)	98.2% (inactive)	111% (inactive)	104% (inactive)	124% (inactive)	117% (inactive)	62.1%	212% (inactive)	-55.6% (inactive)	108% (inactive)	6% (inactive)	43.9% (active)	13.6% (inactive)	7.05% (inactive)	99.2% (inactive)	0.04 (inactive)	-25% (inactive)	-1.05% (inactive)
CC(C)OC(=O)c1ccc(NC(=O)c2cncc(Br)c2)cc1	103% (inactive)	104% (inactive)	98.6% (inactive)	103% (inactive)	88.5% (inactive)	56.1%	143% (inactive)	16.3% (inactive)	114% (inactive)	-1% (inactive)	0.79% (inactive)	-2.11% (inactive)	4.94% (inactive)	99% (inactive)	0.04 (inactive)	-3% (inactive)	-7.5% (inactive)
CC(=O)OC(CC(=O)O)C[N+](C)(C)C (stereo not drawn)	100% (inactive)	103% (inactive)	95.4% (inactive)	92.7% (inactive)	97.6% (inactive)	65%	243% (inactive)	-17.1% (inactive)	103% (inactive)	2% (inactive)	-0.16% (inactive)	14.1% (inactive)	-2.66% (inactive)	97.1% (inactive)	0.02 (inactive)	10% (inactive)	-8.55% (inactive)
CC1(C)CC(c2csc(N)n2)CCO1 (stereo not drawn)	103% (inactive)	106% (inactive)	106% (inactive)	86.8% (inactive)	101% (inactive)	65.9%	915% (inactive)	1.62% (inactive)	101% (inactive)	3% (inactive)	-0.12% (inactive)	8.95% (inactive)	-0.04% (inactive)	93.3% (inactive)	-0.14 (inactive)	-3% (inactive)	-4.64% (inactive)
O=C(NCCc1c[nH]c2ccccc12)c1cccnc1	101% (inactive)	101% (inactive)	98.6% (inactive)	113% (inactive)	103% (inactive)	61.5%	188% (inactive)	2.3% (inactive)	93.7% (inactive)	3% (inactive)	-0.09% (inactive)	17.6% (inactive)	-6.3% (inactive)	90.1% (inactive)	0.3 (inactive)	6% (inactive)	12% (inactive)
COC(=O)C1=C(C)N(Cc2ccco2)C(=O)/C1=C\c1ccc([N+](=O)[O-])cc1	102% (inactive)	103% (inactive)	97.8% (inactive)	95.3% (inactive)	96.2% (inactive)	66.2%	232% (inactive)	-274% (inactive)	112% (inactive)	-4% (inactive)	15.1% (inactive)	43.9% (inactive)	-6.06% (inactive)	205% (inactive)	0.18 (inactive)	-55% (inactive)	42.3% (inactive)
COc1ccc(C2=NOC(COc3ccc4c(C)cc(=O)oc4c3)C2)c(OC)c1 (stereo not drawn)	99% (inactive)	94.6% (inactive)	96% (inactive)	116% (inactive)	91.3% (inactive)	62.4%	171% (inactive)	-11.8% (inactive)	99.1% (inactive)	4% (inactive)	12.7% (inactive)	2.4% (inactive)	1.1% (inactive)	95.6% (inactive)	0.04 (inactive)	10% (inactive)	3.45% (inactive)
COc1ccc(N2C(=O)[C@@H]3[C@H](C2=O)[C@H]2c4ccccc4C=CN2[C@@H]3C(C)=O)cc1	101% (inactive)	104% (inactive)	96.5% (inactive)	112% (inactive)	96.8% (inactive)	64.6%	176% (inactive)	-27.9% (inactive)	98.7% (inactive)	2% (inactive)	-19.3% (inactive)	-12.3% (inactive)	-3.65% (inactive)	107% (inactive)	-0.26 (inactive)	-6% (inactive)	-3.11% (inactive)
c1ccc(Cn2ncc3c(Nc4ccccc4)ncnc32)cc1	96.7% (inactive)	106% (inactive)	103% (inactive)	117% (inactive)	107% (inactive)	63.6%	244% (inactive)	9.95% (inactive)	121% (inactive)	-1% (inactive)	-42.2% (inactive)	9.49% (inactive)	3.17% (inactive)	101% (inactive)	0.08 (inactive)	2% (inactive)	-8.93% (inactive)
C[N+](C)(C)CCCC(=O)c1ccc2c(c1)OCO2	94.4% (inactive)	111% (inactive)	96.7% (inactive)	107% (inactive)	97.7% (inactive)	59.8%	135% (inactive)	-22.3% (inactive)	104% (inactive)	0% (inactive)	-0.41% (inactive)	-2.19% (inactive)	0.48% (inactive)	101% (inactive)	-0.03 (inactive)	8% (inactive)	-12% (inactive)
Nc1nc(Cl)nc2c1ncn2[C@H]1C[C@H](O)[C@@H](CO)O1	99.2% (inactive)	102% (inactive)	106% (inactive)	104% (inactive)	114% (inactive)	63.3%	225% (inactive)	0.59% (inactive)	86.7% (inactive)	7% (inactive)	-24.5% (inactive)	27.9% (inactive)	2.75% (inactive)	103% (inactive)	0 (inactive)	-1% (inactive)	-9.91% (inactive)
COc1ccc(/C=C/C(=O)c2cc3cccc(OC)c3oc2=O)cc1	103% (inactive)	106% (inactive)	103% (inactive)	106% (inactive)	95.7% (inactive)	57.4%	172% (inactive)	-11.8% (inactive)	107% (inactive)	0% (inactive)	7.46% (inactive)	4.15% (inactive)	1.33% (inactive)	96% (inactive)	0.03 (inactive)	-11% (inactive)	2.74% (inactive)
O=C(O)CCCCCN1C(=O)C(=O)/C(=C(/O)c2ccccc2)C1c1ccccc1 (stereo not drawn)	99.5% (inactive)	97.4% (inactive)	98.6% (inactive)	119% (inactive)	102% (inactive)	63.1%	212% (inactive)	-5.89% (inactive)	103% (inactive)	7% (inactive)	-2.6% (inactive)	-10.9% (inactive)	-1.69% (inactive)	98% (inactive)	-0.06 (inactive)	7% (inactive)	7.2% (inactive)
